Assay results taken from PubChem BioAssay.
Potency and affinity values are given separately. Records with an inconclusive call do not appear. Calls of active or inactive are those of the source. Unless noted, no rule for the calls is given here.

Experiments:
[1] = cytotoxicity in PAX8-dependent RMG-1 cells, dose response, cell-based, cherry-pick (AID 687029;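 active = signal drop whose fitted half-maximal concentration is at most twice the top valid dose, in every test run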;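 also: cells exposed to compound for 96 hours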)
[2] = cytotoxicity in IOSE-T80 ovarian epithelial cells, dose response, selectivity assay for PAX8 inhibitor project, cell-based, cherry-pick (AID 687032;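 active = fitted half-maximal concentration for viability loss no higher than twice the top valid dose, in every repeat run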;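 also: cells exposed to compound for 96 h before reading; 0% = neutral control wells and -100% = 2 µM mitoxantrone kill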)
[3] = inhibitors of CMV-promoter luciferase reporter, dose response, counter-screen for Pax8 inhibitor project, cell-based, HEK293, luminescence, dry powder (AID 743020;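 active = signal-lowering compounds whose fitted half-maximal concentration is at or below twice the top tested dose in every run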;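 also: HEK293 cells stably expressing the CMV luciferase reporter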)
[4] = non-specific cell cytotoxicity, dose response, cytotoxicity control for PAX8 inhibitor project, plate reader, dry powder samples (AID 743021)
[5] = IGROV1 ovarian cancer cell cytotoxicity, dose response, PAX8 inhibitor project, plate reader, dry powder samples (AID 743043);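 also: more negative means fewer viable cells or more cytotoxicity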
[6] = NIH:OVCAR-3 ovarian cancer cell cytotoxicity, dose response, PAX8 inhibitor project, plate reader, dry powder samples (AID 743044); settings: max activity: at 35 µM, stronger effect = lower value unless noted
[7] = IOSE-T80 ovarian epithelial cell cytotoxicity, dose response, cytotoxicity control for PAX8 inhibitor project, plate reader, dry powder samples (AID 743045);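 also: 0% = neutral control median and -100% = positive control median; more negative values mean more cell killing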
[8] = A2780 ovarian cancer cell cytotoxicity, dose response, cytotoxicity control, plate reader, dry powder samples (AID 743046);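 also: 0% = neutral control wells and -100% = cytotoxic reference compound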
[9] = cytotoxicity in OVCAR8 ovarian cancer cells, dose response, PAX8 project, cell-based, plate reader, dry powder samples (AID 743197)

Measured: max activity

C[C@@H]1CCCCO[C@H](CN(C)C(=O)Cc2ccccc2)[C@H](C)CN([C@@H](C)CO)C(=O)c2cc(NC(=O)Nc3ccc(C(F)(F)F)cc3)ccc2O1
inactive: [1] | [2] | [3] | [4] | [5] | [6] 13.6% | [7] | [8] | [9]

C[C@@H]1CN([C@@H](C)CO)C(=O)c2cc(NC(=O)Nc3ccc4c(c3)OCO4)ccc2O[C@@H]1CN(C)C(=O)Nc1ccc(C(F)(F)F)cc1
inactive: [1] | [2] | [3] | [4] | [5] | [6] 51.3% [at 0.26 µM, stronger effect = lower value] | [7] | [8] | [9]

C[C@@H]1CCCCO[C@H](CN(C)Cc2ccccc2)[C@H](C)CN([C@H](C)CO)C(=O)c2cc(NC(=O)Nc3ccc(C(F)(F)F)cc3)ccc2O1
inactive: [1] | [2] | [3] | [4] | [5] | [6] -9.62% | [7] | [8] | [9]

Cc1ccc(S(=O)(=O)N(C)C[C@H]2OCCCC[C@@H](C)Oc3ccc(NS(=O)(=O)c4ccc(F)cc4)cc3C(=O)N([C@@H](C)CO)C[C@H]2C)cc1
inactive: [1] | [2] | [3] | [4] | [5] | [6] -18.9% [at 0.5 µM, stronger effect = lower value] | [7] | [8] | [9]

C[C@@H]1CCCCO[C@H](CN(C)Cc2ccncc2)[C@H](C)CN([C@@H](C)CO)C(=O)c2cc(NC(=O)Nc3ccc(C(F)(F)F)cc3)ccc2O1
inactive: [1] | [2] | [3] | [4] | [5] | [6] -11.1% [at 0.26 µM, stronger effect = lower value] | [7] | [8] | [9]

C[C@H](CO)N1C[C@H](C)[C@@H](CN(C)Cc2ccc(-c3ccccc3)cc2)Oc2ccc(NC(=O)Cc3ccccc3)cc2CC1=O
inactive: [1] | [2] | [3] | [4] | [5] | [6] -13.7% [at 0.5 µM, stronger effect = lower value] | [7] | [8] | [9]

O=C(Nc1cccc(F)c1)N[C@@H]1CC[C@@H](CCNS(=O)(=O)c2cccc(Cl)c2)O[C@@H]1CO
inactive: [1] | [2] | [3] | [4] | [5] | [6] -20.4% [at 0.5 µM, stronger effect = lower value] | [7] | [8] | [9]

C[C@@H]1CCCCO[C@@H](CN(C)Cc2ccc(C(F)(F)F)cc2)[C@H](C)CN([C@H](C)CO)C(=O)c2cc(NS(=O)(=O)c3ccc(Cl)cc3)ccc2O1
inactive: [1] | [2] | [3] | [4] | [5] | [6] -15.2% [at 1.1 µM, stronger effect = lower value] | [7] | [8] | [9]

Cc1ccc(S(=O)(=O)Nc2ccc3c(c2)C(=O)N([C@@H](C)CO)C[C@@H](C)[C@@H](CN(C)Cc2ccc(Cl)c(Cl)c2)OCCCC[C@@H](C)O3)cc1
inactive: [1] | [2] | [3] | [4] | [5] | [6] -8.95% | [7] | [8] | [9]

C[C@H]1CCCCO[C@H](CN(C)Cc2ccc(Cl)c(Cl)c2)[C@@H](C)CN([C@@H](C)CO)C(=O)c2cc(NC(=O)Nc3ccc(F)cc3)ccc2O1
inactive: [1] | [2] | [3] | [4] | [5] | [6] -19.8% [at 0.26 µM, stronger effect = lower value] | [7] | [8] | [9]

C[C@@H]1CCCCO[C@H](CN(C)S(=O)(=O)c2cccs2)[C@H](C)CN([C@@H](C)CO)C(=O)c2cc(NC(=O)CCC(F)(F)F)ccc2O1
inactive: [1] | [2] | [3] | [4] | [5] | [6] -17.7% | [7] | [8] | [9]

C[C@@H]1CN([C@@H](C)CO)C(=O)c2ccccc2-c2ccccc2CO[C@@H]1CN(C)Cc1ccc2c(c1)OCCN2C
inactive: [1] | [2] | [3] | [4] | [5] | [6] 3.55% | [7] | [8] | [9]

COc1ccc(S(=O)(=O)Nc2ccc3c(c2)CC(=O)N([C@@H](C)CO)C[C@@H](C)[C@H](CN(C)Cc2ccc(-c4ccccc4)cc2)O3)cc1
inactive: [1] | [2] | [3] | [4] | [5] | [6] 35.7% [at 1 µM, stronger effect = lower value] | [7] | [8] | [9]

C[C@@H]1CN([C@@H](C)CO)C(=O)Cc2cc(NC(=O)Nc3ccc(C(F)(F)F)cc3)ccc2O[C@H]1CN(C)S(=O)(=O)c1ccc(F)cc1
inactive: [1] | [2] | [3] | [4] | [5] | [6] 16.6% [at 1 µM, stronger effect = lower value] | [7] | [8] | [9]

C[C@@H]1CN([C@@H](C)CO)C(=O)Cc2cc(NC(=O)c3ccncc3)ccc2O[C@@H]1CN(C)Cc1ccc(-c2ccccc2)cc1
inactive: [1] | [2] | [3] | [4] | [5] | [6] 8.74% [at 0.26 µM, stronger effect = lower value] | [7] | [8] | [9]

C[C@H]1CCCCO[C@H](CN(C)C(=O)Nc2ccc(C(F)(F)F)cc2)[C@@H](C)CN([C@@H](C)CO)C(=O)c2cc(NC(=O)c3ccncc3)ccc2O1
inactive: [1] | [2] | [3] | [4] | [5] | [6] -23.2% [at 0.26 µM, stronger effect = lower value] | [7] | [8] | [9]

COc1ccccc1S(=O)(=O)N(C)C[C@@H]1Oc2cc(C#CCC3CCCC3)ccc2S(=O)(=O)N([C@@H](C)CO)C[C@@H]1C
inactive: [1] | [2] | [3] | [4] | [5] | [6] -15.5% | [7] | [8] | [9]

CO[C@H]1CN(C)C(=O)c2cc(NC(=O)c3nc4ccccc4s3)ccc2OC[C@H](C)N(Cc2cccnc2)C[C@H]1C
inactive: [1] | [2] | [3] | [4] | [5] | [6] 15.1% [at 0.26 µM, stronger effect = lower value] | [7] | [8] | [9]

Cc1ccc(S(=O)(=O)N(C)C[C@@H]2OCCCC[C@H](C)Oc3ccc(NS(=O)(=O)c4ccc(Cl)cc4)cc3C(=O)N([C@H](C)CO)C[C@H]2C)cc1
inactive: [1] | [2] | [3] | [4] | [5] | [6] 19.8% [at 0.5 µM, stronger effect = lower value] | [7] | [8] | [9]

C[C@@H]1CCCCO[C@H](CN(C)C(=O)Nc2ccc(F)cc2)[C@@H](C)CN([C@@H](C)CO)C(=O)c2cc(NC(=O)Nc3ccc(C(F)(F)F)cc3)ccc2O1
inactive: [1] | [2] | [3] | [4] | [5] | [6] 19.8% [at 0.26 µM, stronger effect = lower value] | [7] | [8] | [9]

C[C@@H]1CN([C@H](C)CO)C(=O)c2cc(NC(=O)Nc3ccccc3)ccc2O[C@@H](C)CCCCO[C@H]1CN(C)Cc1ccc(Cl)c(Cl)c1
inactive: [1] | [2] | [3] | [4] | [5] | [6] -19.3% | [7] | [8] | [9]

C[C@@H]1CCCCO[C@@H](CN(C)C(=O)C2CCCCC2)[C@H](C)CN([C@H](C)CO)C(=O)c2cc(NS(=O)(=O)c3ccc(Cl)cc3)ccc2O1
inactive: [1] | [2] | [3] | [4] | [5] | [6] -13.3% [at 0.5 µM, stronger effect = lower value] | [7] | [8] | [9]

COc1ccc(S(=O)(=O)N(C)C[C@H]2Oc3ccc(NC(=O)Nc4ccc(C(F)(F)F)cc4)cc3CC(=O)N([C@H](C)CO)C[C@@H]2C)cc1
inactive: [1] | [2] | [3] | [4] | [5] | [6] 26.7% [at 16 µM, stronger effect = lower value] | [7] | [8] | [9]

C[C@H]1CCCCO[C@@H](CN(C)C(=O)c2ccccc2)[C@@H](C)CN([C@@H](C)CO)C(=O)c2cc(NC(=O)Nc3ccc(C(F)(F)F)cc3)ccc2O1
inactive: [1] | [2] | [3] | [4] | [5] | [6] 13.2% [at 1.1 µM, stronger effect = lower value] | [7] | [8] | [9]

C[C@H](CO)N1C[C@H](C)[C@@H](CN(C)C(=O)NC2CCCCC2)Oc2cc(C#Cc3ccc(F)cc3)ccc2S1(=O)=O
inactive: [1] | [2] | [3] | [4] | [5] | [6] 10.3% [at 2.1 µM, stronger effect = lower value] | [7] | [8] | [9]

C[C@@H]1CN([C@@H](C)CO)C(=O)Cc2cc(NC(=O)Nc3ccc(F)cc3)ccc2O[C@H]1CN(C)CC1CCCCC1
inactive: [1] | [2] | [3] | [4] | [5] | [6] 14.9% [at 2.1 µM, stronger effect = lower value] | [7] | [8] | [9]

C[C@H](CO)N1C[C@H](C)[C@H](CN(C)Cc2ccc3c(c2)OCO3)OCCCC[C@H](C)Oc2ccc(NS(=O)(=O)c3ccc(Cl)cc3)cc2C1=O
inactive: [1] | [2] | [3] | [4] | [5] | [6] 2.84% | [7] | [8] | [9]

C[C@@H]1CN([C@@H](C)CO)C(=O)c2cc(NS(=O)(=O)c3ccc(Cl)cc3)ccc2O[C@@H](C)CCCCO[C@H]1CN(C)Cc1ccc(C(F)(F)F)cc1
inactive: [1] | [2] | [3] | [4] | [5] | [6] 22.1% [at 16 µM, stronger effect = lower value] | [7] | [8] | [9]

C[C@@H]1CCCCO[C@@H](CN(C)Cc2ccc(C(F)(F)F)cc2)[C@H](C)CN([C@@H](C)CO)C(=O)c2cc(NS(=O)(=O)c3ccccc3)ccc2O1
inactive: [1] | [2] | [3] | [4] | [5] | [6] 11.3% [at 2.1 µM, stronger effect = lower value] | [7] | [8] | [9]
